Source: article PMC4336329 (PLoS ONE, 2015)
Hit rate of the full screen: of about 310,000 compounds, about 2,200 (0.71%) showed an effect of 50% or more. The effect is printed as a negative number. The sample as a whole holds a higher share of strong results than the screen did.

molecular target: human ether-à-go-go-related gene (hERG) potassium channel (human, UniProt Q12809); assay: primary screen, population patch clamp on CHO cells stably expressing hERG; higher = less effect of the substance
Sequence (Q12809 whole entry, looked up): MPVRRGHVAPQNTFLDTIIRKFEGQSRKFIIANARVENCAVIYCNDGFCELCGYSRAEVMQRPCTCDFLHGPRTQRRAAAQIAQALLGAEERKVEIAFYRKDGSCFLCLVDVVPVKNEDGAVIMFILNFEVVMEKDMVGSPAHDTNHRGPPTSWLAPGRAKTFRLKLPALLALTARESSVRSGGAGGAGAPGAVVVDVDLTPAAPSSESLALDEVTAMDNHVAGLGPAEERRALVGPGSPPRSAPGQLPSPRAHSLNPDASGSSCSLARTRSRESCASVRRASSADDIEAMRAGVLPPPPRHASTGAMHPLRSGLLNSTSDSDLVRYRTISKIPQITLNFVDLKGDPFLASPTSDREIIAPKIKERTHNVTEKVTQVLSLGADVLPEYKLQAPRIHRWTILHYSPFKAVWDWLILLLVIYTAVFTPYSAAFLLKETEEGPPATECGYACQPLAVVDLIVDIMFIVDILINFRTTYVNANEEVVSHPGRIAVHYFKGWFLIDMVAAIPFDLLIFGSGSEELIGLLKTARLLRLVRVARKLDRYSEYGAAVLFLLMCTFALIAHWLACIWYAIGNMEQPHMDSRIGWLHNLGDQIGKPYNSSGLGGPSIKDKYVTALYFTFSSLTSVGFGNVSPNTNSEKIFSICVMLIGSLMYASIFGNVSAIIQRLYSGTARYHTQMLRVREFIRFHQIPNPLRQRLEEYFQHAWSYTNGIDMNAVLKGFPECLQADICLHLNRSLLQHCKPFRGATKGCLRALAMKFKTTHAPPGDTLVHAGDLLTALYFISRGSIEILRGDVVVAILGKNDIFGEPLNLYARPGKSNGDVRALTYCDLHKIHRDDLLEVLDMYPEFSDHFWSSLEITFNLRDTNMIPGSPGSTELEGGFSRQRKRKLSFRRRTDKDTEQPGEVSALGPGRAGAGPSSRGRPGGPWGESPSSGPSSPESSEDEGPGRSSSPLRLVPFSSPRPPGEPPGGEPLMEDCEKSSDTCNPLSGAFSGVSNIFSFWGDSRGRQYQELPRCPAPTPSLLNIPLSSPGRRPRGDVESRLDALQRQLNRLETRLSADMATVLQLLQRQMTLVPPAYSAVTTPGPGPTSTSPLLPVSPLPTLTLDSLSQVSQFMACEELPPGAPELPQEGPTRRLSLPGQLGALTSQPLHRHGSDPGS

Structure (SMILES)	hERG current change (%, negative = inhibition) at 1uM [%]
Cc1cccc(OCC(=O)Nc2ccc3c(c2)nc(CN2CCCCC2)n3C)c1.Cl	-3.37
O=C(CSc1nc(C2CC2)n(-c2ccccc2)n1)NCc1ccco1	-3.27
CCN(Cc1ccccc1)C(=O)C1CCN(C/C(C)=C/c2ccccc2)CC1.O=C(O)C(=O)O	-31
O=C1c2ccsc2SCCN1Cc1cccc(Cl)c1	8.86
CCN(CC)C(=O)CN1CCC(c2nc3cc(C)c(C)cc3[nH]2)CC1	11.1
Cc1ccc(NC(=S)NNC(=O)C2CC2c2ccc(C)cc2)cc1 (stereo not drawn)	-10.4
O=C(NC1CCN(CC(=O)N(c2ccccc2)c2ccccc2)CC1)c1ccc([N+](=O)[O-])cc1	-78.6
CCN1/C(=C/c2ccc3cc(C)ccc3[n+]2CC)Sc2ccccc21.[I-]	-100
Cc1cc2nnc(SCc3ccccc3)n2c(N)n1	-5.86
C=CCN1C(=O)NC(=O)C(CCc2ccncc2)(CCc2ccncc2)C1=O	-12.3
COc1ccc(N2CCN(CC(O)COC(c3ccc(F)cc3)c3ccc(F)cc3)CC2)cc1.O=C(O)C(=O)O (stereo not drawn)	-74
O=C(Nc1cccc(F)c1)Nc1ccccn1	16
CCOC(=O)C1(CCOc2ccccc2)CCN(Cc2cc(OC)cc(OC)c2)CC1	-61.5
N/C(=N\OC(=O)c1cc(-c2ccccc2)nc2ccccc12)c1ccncc1	8.01
CCCOc1ccc(C2C(C(=O)OC)=CN(CCOC)C=C2C(=O)OC)cc1	-5.54
CCOC(=O)C1CCCN(CCC(=O)Nc2c(C(=O)OC)[nH]c3cc(OC)ccc23)C1 (stereo not drawn)	-38
O=C(N/N=C1\CCCc2ccccc21)c1cccc(Br)c1	9.96
Cc1ccc(C)c(CSC2=NCCN2S(=O)(=O)c2ccccc2)c1	7.31
O=S(=O)(NCC(c1cccnc1)N1CCN(Cc2ccccc2)CC1)c1ccccc1 (stereo not drawn)	-52.4
COc1ccc(C2c3ccc(O)cc3Oc3ncn4nc(-c5ccncc5)nc4c32)cc1OC (stereo not drawn)	-0.788
Cc1cc(C)n2nc(NCc3cccc(Br)c3)nc2n1	-32.1
O=[N+]([O-])c1ccccc1/C=C/C=N/N1CCCCC1	13

Structure (SMILES)	hERG current change (%, negative = inhibition) at 1uM [%]
Cc1cc(C)cc(NC(=S)NCCN(C2CCCCC2)C2CCCC2)c1	-59.7
O=C(COC(=O)CCC(=O)c1ccccc1)NCCc1ccccc1	4.19
CCn1cc(C(=O)NCCCN2CCCC2)c(=O)c2cc(S(=O)(=O)N3CCc4ccccc4C3)ccc21	6.45
O=C(Cc1cccs1)Nc1nnc(SCc2cccc3ccccc23)s1	-3.03
CN(CC1CCCN(CCc2cccc(C(F)(F)F)c2)C1)C(=O)c1ccco1 (stereo not drawn)	-38.3
COc1ccc(Cn2nnnc2C(c2ccc3ncccc3c2)N2CCN(C3CCCCC3)CC2)cc1 (stereo not drawn)	-79.3
O=C(c1ccc(F)cc1)C1CCN(Cc2cn[nH]c2-c2ccc(F)cc2)CC1	-78.9
O=C(NCCN1CCN(C(=O)c2ccc(F)cc2)CC1)c1ccc(F)cc1	-32
O=C(CN(C(=O)c1csnn1)c1ccc(F)cc1)NCc1ccc(F)cc1	3.44
CCOc1ccc(N2CC(C(=O)Nc3ccccc3N3CCOCC3)CC2=O)cc1 (stereo not drawn)	4.41
COc1ccccc1C(=O)Nc1ccnn1C1CCN(C/C=C/c2ccccc2)CC1	-85.6
Cc1cccn2c(=O)c3cc(C(=O)NCc4ccco4)c(=N)n(C4CCCC4)c3nc12	-85.5
COC(=O)C1=CN(Cc2ccc(OC)c(OC)c2)C=C(C(=O)OC)C1c1ccc(F)cc1	4.21
COc1cc(C(=O)Nc2ccc(C)cc2)c2ccccc2n1	7.49
Cc1cc(OCCN2CCOCC2)ccc1[N+](=O)[O-].O=C(O)C(=O)O	10.6
CC1(C)Cc2c(c(=S)nc(-c3ccccc3)n2CCN2CCOCC2)CO1	6.74
C=CCN(c1ccccc1)S(=O)(=O)c1cccc(C(=O)NCC(c2ccccc2OC)N2CCCC2)c1 (stereo not drawn)	-12.9
COc1ccc(/C=C2\SC(=S)N(CCC(=O)N3CCCCC3)C2=O)cc1	-2.37
CC(=O)Nc1cccc(OCc2c(F)cccc2Cl)c1	4.98
COc1ccc(CN2CCC(CO)(Cc3ccccc3)CC2)cc1Cn1cccn1	-55.9
CCOC(=O)C1CCN(c2c(NCCCN3CCN(Cc4ccccc4)CC3)c(=O)c2=O)CC1	14.3
CSc1nnc2c3cc(C)ccc3n(Cc3ccccc3)c2n1	10.3

Structure (SMILES)	hERG current change (%, negative = inhibition) at 1uM [%]
O=C(NCc1cc(C(F)(F)F)cc(C(F)(F)F)c1)C1CC(c2cccc(F)c2)=NO1 (stereo not drawn)	2.14
Cn1c(=O)oc2cc(S(=O)(=O)NCCN3CCN(c4ccccc4F)CC3)ccc21	3.83
COc1ccc(CNC2CCN(Cc3ccccc3)CC2)cc1	-3.31
CCn1c(SCC(=O)Nc2nonc2C)nnc1-c1ccoc1C	7.63
S=C1N(c2ccccc2)C(c2ccccc2)N2CCCN12 (stereo not drawn)	6.76
COc1cc(O)c(C(CCN2CCN(c3ccccc3)CC2)c2ccc3c(c2)OCO3)c(OC)c1 (stereo not drawn)	5.8
CCOC(=O)CNC(=O)/C(=C\c1ccc(F)cc1)NC(=O)c1ccccc1	-11.7
CCOc1ccc(NC(=O)CN(C)C(=O)c2ccc(NC3CC3)c([N+](=O)[O-])c2)cc1OCC	-18.3
CCCn1c(=NC(C)=O)c(C(=O)OCC)cc2c(=O)n3ccccc3nc21	8.09
O=C(NCC(c1ccco1)N1CCc2ccccc2C1)c1ccc([N+](=O)[O-])cc1 (stereo not drawn)	-7.15
O=C(O)c1nn(-c2cccc(C(F)(F)F)c2)ccc1=O	15.1
CC(CC(=O)N1CCN(S(=O)(=O)c2ccc([N+](=O)[O-])cc2)CC1)c1ccccc1 (stereo not drawn)	-50.3
Cc1cccc(NS(=O)(=O)c2ccc3c(c2)NC(=O)CC(=O)N3)c1	18.4
S=C(Nc1ccccc1Cl)N1CCC(c2ccccc2)C1 (stereo not drawn)	-6.92
COc1ccc(Cl)cc1CSc1n[nH]c(C)n1	16.6
O=C(c1cccc([N+](=O)[O-])c1)N1CCN(c2ccc(Cl)cc2)CC1	2.13
COc1ccccc1N1CCN(CC(=O)Nc2ccc3c(c2)OCCO3)CC1	-0.304
O=C(Nc1nc(-c2cccs2)cs1)c1ccc(Cl)s1	-6.43
Cc1ccccc1N1CCN(CC(=O)Nc2ccccc2C(=O)NC2CC2)CC1	-35.4
CCOC(=O)N1CCN(Cc2nc(N)nc(Nc3ccc(C)cc3)n2)CC1	-37
O=C(C[n+]1ccc(C(=O)NCc2ccccc2)cc1)c1ccc(OC(F)F)cc1.[Br-]	-81.2
CN(C)c1cc(NC(=O)CNC(C)(C)CC(C)(C)C)c2ccccc2n1.O=C(O)C(=O)O	-7.36

Structure (SMILES)	hERG current change (%, negative = inhibition) at 1uM [%]
O=C(/C=C/c1ccc(F)cc1)Nc1cc(S(=O)(=O)N2CCOCC2)ccc1N1CCCC1	-60.3
COC(=O)c1ccc(-c2nc(O)c(C)s2)cc1	9.1
O=C(O)C(=O)O.O=[N+]([O-])c1ccc(OCCN2CCNCC2)cc1	-52.2
O=C(NCCO)/C(=C\c1ccc([N+](=O)[O-])o1)NC(=O)c1ccccc1	4.89
COc1ccc(N2C(=O)/C(=C\c3ccco3)N=C2SCC(=O)N(C(C)C)C(C)C)cc1Cl	20.1
C[C@@H]1CC[C@@]2(O[C@@H](CCO)C[C@@H](O)[C@@H]2O)O1	20.7
CCOc1ccc(NC(=O)CN(C)C(=O)c2c(C)noc2C)cc1OCC	9.87
CCCN1CCC(=O)N([C@H](CSc2ccccc2)CC(C)C)CC1	-31.8
C=CCn1c(SCC(=O)N(C)C2CCS(=O)(=O)C2)nc2ccccc2c1=O (stereo not drawn)	-36.1
COc1ccc(Br)cc1C(=O)Nc1ccccc1N1CCN(C(=O)c2ccccc2)CC1	7.55
Cc1[nH]n(-c2ccc([N+](=O)[O-])cc2)c(=O)c1C=NCC1CCCO1 (stereo not drawn)	7.67
CCOC(=O)C1CCCN(Cc2nc(N)nc(Nc3ccc(Cl)cc3)n2)C1 (stereo not drawn)	-71.6
CN(CCNC(=O)C1CCC(=O)N(Cc2cccc(F)c2)C1)CCc1ccccc1 (stereo not drawn)	-14.8
Cc1cccn2c(=O)c3cc(C(N)=S)c(=N)n(CCCN4CCOCC4)c3nc12	-90.5
CCN(CC)S(=O)(=O)c1cccc(-c2nnc(SCCOc3ccccc3)o2)c1	12.4
COc1cccc(CN2CCCC(C(=O)c3ccccc3SC)C2)c1O (stereo not drawn)	-76.9
CSc1cccc(CN2CCC(CO)(Cc3cccc(C(F)(F)F)c3)CC2)c1	-35.9
Cc1ccc(S(=O)(=O)CC(O)COc2ccc(F)cc2Cl)c(C)c1 (stereo not drawn)	7.06
COCCSc1nc2c(c(=O)[nH]c(=O)n2C)n1Cc1cccc(C)c1	-5.69
Cc1ccc2c(c1)N(CC(=O)Nc1ccccc1F)C(=O)CO2	17.1
Cc1cc(C)c(CN2CCC(n3nccc3NC(=O)C3CCCC3)CC2)cc1C	-26.4
